Reference: PubChem BioAssay (Tox21)
Records with an inconclusive call do not appear. Calls of active or inactive are those of the source. Calls follow the shape of the dose curve; as a rule, active = well fitted activation curve with a large enough effect in the signal ratio in the repeat runs (not every such curve was filed as active); inconclusive = weak or mixed curves; inactive = flat fitted curve, though single readings scatter; the % refers to the signal ratio.

Assay: qHTS assay to identify small molecule agonists of H2AX (AID 1224845)
Details: CHO-K1 phospho-H2AX Ser139 HTRF, 3 h; series mostly up to 154 µM
Source text: National Center for Advancing Translational Sciences [NCATS]
NIH Chemical Genomics Center [NCGC]
U.S. Environmental Protection Agency [EPA]
National Institutes of Environmental Health Sciences [NIEHS]
National Toxicology Program [NTP]
U.S. Food and Drug Administration [FDA]
HTRF phospho-H2AX (Ser139) assay (Cisbio Bioassays, US) enables the quantitative detection of the histone variant H2AX when phosphorylated on serine 139. When double-stranded DNA breaks, either by ionizing radiation or endogenous physiological processes, H2AX becomes phosphorylated at Ser139. This phospho-Ser139 serves as a sensitive biomarker for the detection of such breaks, localizing the site of DNA repair. So, HTRF phospho-H2AX Ser139 is a pertinent assay to study genome stability, the cell cycle, DNA repair, and it serves as a biomarker for cancer, and to understand aging. Wild type CHO-K1 cells were used to identify the inducers of Phospho-H2AX Ser 139 from the Tox21 10K compound collections.
Tox21 Assay Protocol Summary:
The CHO-K1 cells suspended in culture medium containing 10% FBS were dispensed at 1000 cells/ 3 ul/well in 1536-well white wall/solid bottom plates (Greiner Bio-One North America, NC) using a Multidrop Combi (Thermo Fisher Scientific Inc., Waltham, MA). After the assay plates were incubated at 37C overnight, 23 nl of compounds at 15 concentrations (from 5-48 columns) or positive control (from 1 to 4 columns) were transferred to the assay plates using a Pintool station (Wako, San Diego, CA) into each well resulting in a final DMSO concentration of 0.76%. After 3hr incubation at 37C, 1 uL/well Supplemented Lysis buffer (diluted 100 fold blocking reagent in lysis buffer) (HTRF Phospho-H2A.X (S139) Assay kit from Cisbio US Inc., Bedford, MA) was added using a Flying Reagent Dispenser (FRD) (Aurora Discovery, CA). After 10sec spin at 1000 rpm in a plate centrifuge, the assay plates were incubated at room temperature for 30 min. Then followed by the addition of 1 uL/well detection buffer (containing a mixture of two antibodies, one labeled with cryptate, Anti pH2AX (S139)-K and another labeled with d2, Anti H2AX-d2) using FRD. After incubation at room temperature for 24 hr, the time resolved fluorescence at excitation 320 nm and emissions at 665 nm and 620 nm was measured using an Envision plate reader (PerkinElmer, Waltham, MA).
% is scaled to controls: 0 for no effect and ±100 for the full control effect.

| Compound | outcome | activation (H2AX phosphorylation) |
| --- | --- | --- |
| O=[N+]([O-])c1ccc(Oc2ccc([N+](=O)[O-])cc2)cc1 | inactive | – |
| FC(F)(F)C(F)(F)C(F)(F)C(F)(F)C(F)(F)C(F)(F)C(F)(F)C(F)(F)C(F)(F)C(F)(F)F | – | -0.945% [at 14 µM] (inactive) |
| NC(=O)c1ncn([C@@H]2O[C@H](CO)[C@@H](O)[C@H]2O)c1O | inactive | – |
| CC1=CC(C)C(C=O)C(C)C1 (stereo not given) | inactive | – |
| CC(C)(O)c1ccccc1 | inactive | – |
| O=C(O)C(O)[C@H](O)[C@@H](O)[C@H](O)[C@H](O)CO (stereo not given in full) | inactive | – |
| CC1(C)SC(C)(C)SC(C)(C)S1 | inactive | – |
| C=C(C)C(=O)NCCC[N+](C)(C)C | inactive | – |
| C=CC(=O)N1CCOCC1 | inactive | – |
| C=CCSCC1Nc2cc(Cl)c(S(N)(=O)=O)cc2S(=O)(=O)N1 (stereo not given) | inactive | – |
| C[N+](C)(C)CC[N+]1(C)Cc2c(Cl)c(Cl)c(Cl)c(Cl)c2C1 | inactive | – |
| Cc1c(C)n(CCN(C)C)c2ccc(C(=O)OCCN(C)C)cc12 | inactive | – |
| O=C1C(CCS(=O)c2ccccc2)C(=O)N(c2ccccc2)N1c1ccccc1 (stereo not given) | inactive | – |
| CCCCCCCCCCCCCCCCCC(=O)OCCCCCCCCCCCCCC(C)C | inactive | – |
| CN(C)CCn1nnnc1SCC1=C(C(=O)O)N2C(=O)[C@@H](NC(=O)Cc3csc(N)n3)[C@H]2SC1 | inactive | – |
| CC(C)(C)N(CCO)CCO | inactive | – |
| CCCCc1ccc(N)cc1 | inactive | – |
| O=c1[nH]c(=O)n([C@H]2O[C@H](CO)[C@@H](O)[C@@H]2O)cc1/C=C\Br | inactive | – |
| OCCCCCCO | inactive | – |
| CCO[Si](C)(OCC)OCC | inactive | – |

| Compound | outcome | activation (H2AX phosphorylation) |
| --- | --- | --- |
| OC/C=C/c1ccccc1 | inactive | – |
| N[C@@H](CS)C(=O)O | inactive | – |
| CO[Si](CCCNCCC[Si](OC)(OC)OC)(OC)OC | inactive | – |
| CC(C)[C@H](N)C(=O)OCCOCn1cnc2c(=O)[nH]c(N)nc21 | inactive | – |
| CC(C)[N+](C)(C)CC(O)COc1cccc2ccccc12 (stereo not given) | inactive | – |
| CC(O)CN(CCCN(C)C)CCCN(C)C (stereo not given) | inactive | – |
| NCC[C@H](O)C(=O)N[C@@H]1C[C@H](N)[C@@H](O[C@H]2O[C@H](CN)[C@@H](O)[C@H](O)[C@H]2O)[C@H](O)[C@H]1O[C@H]1O[C@H](CO)[C@@H](O)[C@H](N)[C@H]1O | – | 0.216% [at 0.582 µM] (inactive) |
| CCN(CC)S(=O)(=O)c1ccc(C(=O)O)cc1 | inactive | – |
| C(=C(c1ccccc1)c1ccccc1)c1ccccc1 | inactive | – |
| CN(C)C(=O)C(CCN1CCC(O)(c2ccc(Cl)cc2)CC1)(c1ccccc1)c1ccccc1 | inactive | – |
| CCn1cc(C(=O)O)c(=O)c2cc(F)c(N3CCN(C)CC3)cc21 | – | -0.959% [at 31.6 µM] (inactive) |
| O=C(O)c1ccc[n+]([O-])c1 | inactive | – |
| CCC(C(=O)NC(N)=O)c1ccccc1 (stereo not given) | inactive | – |
| CC(=O)CCc1ccc(O)cc1 | inactive | – |
| CC(C)COC(=O)c1ccccc1O | inactive | – |
| NCCNC(=O)c1ccc(Cl)cn1 | inactive | – |
| Nc1[nH]c(=O)ncc1F | inactive | – |
| CC(C)(C)CC(C)(C)N | inactive | – |
| O=c1[nH]c2ccccc2c(=O)n1CCCl | inactive | – |
| Cc1nccn1CC1CCc2c(c3ccccc3n2C)C1=O (stereo not given) | inactive | – |
